This is a sample that favours compounds with a hit; in the whole collection about 4.1% have one here.
hgDAF-12 ag: activates the H. glycines DAF-12 receptor ligand-binding domain; HEK293 GAL4-hgDAF12 UAS-luciferase reporter, agonist luminescence; normalized to butyrate control; activation, % at 6.8 µM; hit rate 1.8% among 370,000;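 active means activation above a cutoff set at the mean of all screened compounds plus 3 SD, cut at about 10% in these data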;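 further: 0% = DMSO wells and 100% = sodium butyrate wells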
hcDAF12 agonist: H. contortus DAF-12 activation, primary screen | AID 652067 | HEK293 hcDAF-12 lit1-tk-luc reporter, luminescence; 0% DMSO, 100% Δ7-dafachronic acid | hit rate 1.4% among 370,000 | activation, % at 6.8 µM;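 active means activation above the mean of all tested compounds plus 3 SD, cut at about 5.5% in these data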;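 further: 100% = response to 3 µM Δ7-dafachronic acid high control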
DAX1 inh-1: blocks DAX1 repression of SF-1 activated StAR promoter. AID 652010. HEK293T StAR-luciferase reporter, SF-1/DAX-1 repression relief. inhibition, % at 6.8 µM. hit rate 1.1% among 370,000;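 active means inhibition above the mean over all tested compounds plus 3 SD, cut at about 3.6% in these data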;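 further: 0% = DAX-1 cells with DMSO and 100% = cells lacking DAX-1 with DMSO; higher inhibition means more luminescence from relief of DAX-1 repression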
ssDAF-12 act: S. stercoralis DAF-12 activation, primary screen; HEK293 ssDAF-12/GRIP1 lit1-tk-luc reporter, luminescence; % of 3 µM dafachronic acid response; activation, % at 6.8 µM; hit rate 1% among 370,000;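 active means activation above the mean over all tested compounds plus 3 SD, cut at about 0.9% in these data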;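 further: 0% = DMSO-only wells and 100% = 3 µM delta7-dafachronic acid wells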
DAX1 inh-2: inhibits human nuclear receptor DAX1; P51843; AID 504766; hit rate 0.99% among 340,000; HEK293 Gal4-DAX1 luciferase reporter, luminescence; inhibition, % at 6.75 µM;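 active means inhibition above the mean over all tested compounds plus 3 SD, cut at about 4.2% in these data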;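 further: 0% = DAX1-transfected cells with DMSO and 100% = empty-vector control cells with DMSO; inhibition shows as a rise in luminescence from relieved DAX1 repression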
Target sequence (P51843 207-470 limits assumed): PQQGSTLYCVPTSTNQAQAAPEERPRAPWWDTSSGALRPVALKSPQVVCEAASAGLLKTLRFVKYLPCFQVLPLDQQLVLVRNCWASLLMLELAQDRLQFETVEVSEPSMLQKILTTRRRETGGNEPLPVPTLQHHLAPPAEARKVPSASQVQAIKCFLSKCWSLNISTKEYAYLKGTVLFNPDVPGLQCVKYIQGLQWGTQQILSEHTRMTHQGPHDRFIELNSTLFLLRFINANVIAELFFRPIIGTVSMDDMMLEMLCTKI
The depositor's hits bear a star; · = no result shown.

SMILES | hgDAF-12 ag | hcDAF12 agonist | DAX1 inh-1 | ssDAF-12 act | DAX1 inh-2
COc1cccc(/C=N/Nc2ccc(Cl)nn2)c1OC | 2.3 | -1.3 | -0.7 | -0.9 | 5.6*
CCN(C[C@H]1N[C@@](C)(C(=O)OC)[C@H]2C(=O)N(Cc3ccccc3)C(=O)[C@@H]12)C(=O)C1CCCCC1 | -3.3 | -1.0 | -1.3 | -1.4 | -1.6
COc1ccc(CCN2CC(C(=O)Nc3ccccc3F)CC2=O)cc1OC (stereo unspecified) | -0.9 | -0.8 | -0.9 | -0.5 | 4.6*
COC(=O)C[C@H]1C[C@@H]2c3cc(NS(=O)(=O)c4ccc(OC)cc4)ccc3O[C@@H]2[C@H](CO)O1 | 1.0 | -2.1 | -0.5 | -1.3 | 3.9
Cc1cccc(C(=O)N2CCN=C2SCc2ccc([N+](=O)[O-])cc2)c1 | 2.3 | -1.4 | -0.8 | -2.2 | 1.5
CO[C@H]([C@H](C)/C=C/N(C)C=O)[C@@H](C)C(=O)CC[C@H](C)[C@H](O)[C@H](C)[C@H]1OC(=O)/C=C/C(C)=C/C[C@H](O)C[C@@H]2C=CC[C@@H](C[C@H](OC)[C@@]3(CO3)[C@@H](OC)C[C@@H](OC)[C@@H]1C)O2 | -11.0 | -3.3 | · | -1.6 | ·
O=C(C/C=N/OCc1ccc(Cl)cc1Cl)c1ccccc1 | 1.1 | 2.7 | 0.6 | -1.1 | 1.1
Cc1ccc(C(=O)O)cc1NCc1ccncc1 | -1.9 | 0.1 | 0.0 | -1.1 | 0.5
CCOC(=O)C1(Cc2cccc(Cl)c2)CCCN(C(=O)c2cccc(C)n2)C1 (stereo unspecified) | 0.0 | -2.6 | -3.5 | -2.4 | -1.3
O=C(CSc1nnc2ccc(-c3ccc(F)cc3)nn12)N1CCOCC1 | -0.4 | -0.7 | -1.0 | -0.5 | 0.7
Cc1nccn1CCCNCc1c(C(=O)N2CCCCCCC2)nc2ccc(Cl)cn12 | 0.2 | -0.5 | 0.1 | -0.7 | 3.6
COc1ccc(CSc2nnc3[nH]c(=O)cc(N)n23)cc1 | 1.2 | 2.6 | 0.0 | 3.7* | -1.0
Cc1cccc(N=c2oc3cc(O)ccc3cc2C(N)=O)c1 | 12.0* | 3.3 | 3.0 | 0.2 | 1.9
COc1cc(-c2cnc3c(NC=O)cc(-c4ccc(N5CCN(C)CC5)cc4)cn23)cc(OC)c1OC | 10.7* | 2.9 | 2.5 | 0.4 | ·
COC(=O)NC1c2ccccc2Oc2ccc(C)cc21 (stereo unspecified) | -2.6 | -0.9 | 0.4 | -1.2 | -1.6
COC(=O)[C@]12C=CCN1[C@@H](c1ccc(OC)c(OC)c1)c1c(c3ccccc3n1S(=O)(=O)c1ccc(C)cc1)C2 | 0.6 | 5.8* | -1.4 | -1.3 | ·
Fc1ccccc1/C=N/Nc1ccc(Cl)nn1 | -1.1 | 0.6 | 0.2 | -1.2 | 1.2
O=C(C1CCCN1S(=O)(=O)c1cccc2ccccc12)N1CCN(c2ccccc2)CC1 (stereo unspecified) | -3.7 | -2.8 | 0.4 | 2.5* | ·
N#Cc1cnn2cc(-c3ncc(C(F)(F)F)cc3Cl)cnc12 | 1.8 | -1.5 | -0.5 | -1.6 | 0.1
CC1CN(S(=O)(=O)c2cccc(C(=O)Nc3ccc4c(c3)CCC4)c2)CC(C)O1 (stereo unspecified) | -3.0 | -2.8 | -1.7 | -2.3 | -4.4
O=S(=O)(NCc1ccc2c(c1)OCO2)c1c(F)cc(F)cc1Br | 2.3 | -0.9 | 0.3 | -1.2 | -1.4
CC(C)(O)C#Cc1ccc(C(=O)NC2CCCCC2)s1 | 10.6* | 1.6 | 1.4 | -0.6 | 1.2
Cn1nccc1C(=O)Nc1sc2c(c1C#N)CCCC2 | 6.8 | 1.1 | 4.3* | -0.6 | 0.3
CCOC(=O)c1c(C)[nH]c(C(=O)NCc2ccccn2)c1C | 5.3 | -0.4 | 4.1* | -0.5 | 1.1
Cc1cc(NC(=O)c2ccc(Cl)cc2)no1 | 10.6* | 1.4 | 2.6 | -0.5 | 1.5
SMILES | hgDAF-12 ag | hcDAF12 agonist | DAX1 inh-1 | ssDAF-12 act | DAX1 inh-2
COc1cc(-c2noc(C)c2C(=O)NCc2ccc3c(c2)OCO3)cc(OC)c1OC | -0.5 | 0.5 | 0.1 | -1.6 | 2.1
O=C(NCc1ccccc1)C(c1cc2ccccc2o1)n1c(=O)c(-c2ccccc2)nc2ccccc21 (stereo unspecified) | 5.4 | 4.1 | 3.8* | 0.5 | ·
C[n+]1cc(C(O)(c2ccccc2)c2ccccc2)n2ccccc21 | 0.0 | -1.0 | · | -0.9 | ·
Cc1ccccc1C(=O)NC1CCN(CC(=O)NCc2cccs2)CC1 | 2.6 | -1.4 | 0.2 | -1.7 | 5.2*
O=C(Cn1nc(C(=O)O)c2ccccc2c1=O)Nc1ccc(Br)cc1 | -2.7 | 1.5 | -0.1 | 1.1* | -1.0
Cc1cccc(OC(C)C(=O)N/N=C\c2ccncc2)c1 (stereo unspecified) | 0.1 | 0.9 | 1.1 | -1.7 | -0.7
Cc1[nH]c2ccccc2c1/C=N/NC(=O)c1cccc(F)c1 | 6.8 | 1.4 | 1.4 | -0.3 | 7.8*
N#CC1=C(N)SC(N)=C(C#N)C1c1ccnc2ccccc12 | -0.9 | 2.9 | 0.2 | -0.2 | -0.1
CCn1c(SCC(=O)c2ccccc2)nc2ccccc2c1=O | 2.5 | 0.9 | -0.6 | -1.3 | -0.9
COc1ccc(N(C(=O)c2cccc([N+](=O)[O-])c2)S(=O)(=O)c2cccs2)cc1 | -1.1 | -0.5 | -0.5 | -0.7 | 5.1*
CCOc1ccc(NS(=O)(=O)c2cc(NC(=O)CCC(=O)c3cccs3)ccc2Cl)cc1 | -3.1 | -3.8 | -0.3 | -1.8 | 5.8*
CN1CCC(Oc2ccc(Sc3ccccc3)cc2)CC1 | 10.7* | 5.5 | 0.8 | -0.8 | 0.0
COC(=O)C1CN(Cc2ccccc2)CCS(=O)(=O)N1Cc1ccc(OC)cc1 (stereo unspecified) | 0.5 | -2.8 | -0.8 | -0.9 | ·
C=CCN(CC#Cc1ccc(C(F)(F)F)cc1)CC=C | -3.9 | 2.6 | 0.4 | -0.9 | ·
Cc1ccccc1C(=O)Nc1ccc(S(=O)(=O)N2CCOCC2)cc1 | · | · | · | · | -0.6
Nc1nonc1N/N=C/c1c(O)ccc2ccccc12 | -2.0 | -1.7 | -0.6 | -0.9 | -1.7
O=C(Nc1nccs1)c1sc2cc(Cl)ccc2c1Cl | 4.8 | 2.3 | 0.6 | 1.4* | 0.9
CN(CC(=O)NCCCN1CCOCC1)S(=O)(=O)c1cc(Cl)ccc1Cl | -0.8 | 0.4 | -0.3 | -0.9 | -0.1
COc1ccc(/C=N/NC(=O)c2cccs2)c2ccccc12 | 10.6* | 2.8 | 1.3 | -0.5 | 3.6
COc1ccc(CNCC#CC2=CCCCC2)c(OC)c1 | 2.5 | -0.6 | 0.6 | -0.7 | ·
COc1ccccc1C1N=C(c2ccccc2C)NO1 (stereo unspecified) | 10.5* | 2.3 | 1.2 | -0.2 | 0.3
C/C(=N\NC(=S)NC(C)C)c1ccc(Cl)c([N+](=O)[O-])c1 | -1.9 | -1.5 | -0.3 | -1.3 | 4.6*
CC(NCc1ccco1)C(=O)N1CCCC1 (stereo unspecified) | -0.1 | 0.1 | 0.3 | -1.3 | ·
Cn1c(-c2ncc(F)cc2F)cc2onc(-c3c(F)cccc3Cl)c2c1=O | 9.8 | 9.3* | 1.5 | 1.3* | 6.4*
CC(C)c1ccc(S(=O)(=O)N2CCC(C(=O)N3CCN(c4cccc(Cl)c4)CC3)CC2)cc1 | -0.9 | -1.4 | -1.9 | -1.1 | 0.1
Cc1nn(-c2ccccc2)c(Cl)c1C(=O)N1CCN(C)CC1 | 1.6 | 0.5 | -0.8 | -0.8 | 9.1*
